# This excerpt belongs to a sample that is enriched for hits.
# Pf Dd2 inh – inhibitors of Plasmodium falciparum Dd2 growth. Potency, µM (doses to about 28.9 µM), without a hit: at the top dose activity, negative = inhibition, usual class: inhibitors. AID 1347417. 4.3% of 120,000 active. P. falciparum Dd2 growth, SYBR Green, 72 h; active means well fitted inhibition curve with a large enough effect;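 further: plate controls were DMSO vehicle for no effect and reference drug for full effect; nearly all actives have a fitted effect of over 65% in size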
#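 Infected erythrocytes (Dd2, 0.3% parasitemia, 2.5% hematocrit final) are added to compound in RPMI-1640/Albumax II medium, grown 72 h at 37C in low oxygen, then lysed with saponin/Triton-X containing SYBR Green and read by fluorescence.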
# Active calls of the source: *; i = inactive; ! = a repeat was not active; [ ] = another dose, or the depositor's remark. Potency means the concentration at half of the fitted maximal effect.
SMILES,Pf Dd2 inh
COc1ccc(CNC(=O)C2CCCN(S(=O)(=O)c3cccc4nsnc34)C2)cc1 (configuration not stated),-19%
OC1(c2csc(CN3CCN(c4ccccn4)CC3)n2)CCN(CC2CCCCC2)CC1,-8%
Cc1cn2nc(-c3nc(C4CCCN(C(=O)c5sccc5C)C4)no3)cc2c(=O)[nH]1 (configuration not stated),4.5µM*
CCOc1ccc(-n2nc3ccc(NC(=O)COc4ccccc4)cc3n2)cc1,-9%
O=C(c1cccnc1)N1CCC2(CNS(=O)(=O)c3cnccc3O2)C1 (configuration not stated),18%
O=C(Nc1ccc(-c2nnc3n2CCCC3)cc1)c1ccncc1,i
CC1=C[C@@H](CN2CCN(CCO)CC2)[C@H](C(C)C)C[C@H]1Cc1nnc(C)o1,i
CN(CC(=O)O)C(=O)[C@H]1C[C@@](C)(C(=O)O)N(C)[C@H]1c1ccc(Cl)cc1,19%
COc1ccc(C(=O)Nc2nc3n(n2)C(c2ccc(F)cc2)C=C(c2ccc(Cl)cc2)N3)cc1 (configuration not stated),5µM*
CCOc1ccc(CNC(=O)c2nn(-c3ccc(OC)cc3)c(=O)c3c2c2ccccc2n3C)cc1,50%
CC(=O)N1CCC(Cc2ncc(C)n2C2CC2)C1 (configuration not stated),-24%
CN(C)Cc1cc(C[C@@H]2C[C@H](NCc3ccc(F)cc3)C2(C)C)no1,3.2µM*
Cc1ccc(C(=O)N2CCc3nc(C(C)C)nc(-c4ccc(O)cc4)c3C2)cc1,i
CC(=O)NCC(=O)N1CC(F)(F)C[C@H]1c1nc(-c2ccccc2)no1,29%
O=C(NC[C@H]1O[C@@H](CC(=O)N2CCN(c3ccc(F)cc3)CC2)[C@H](O)[C@@H]1O)c1ccc(F)c(Cl)c1,11%
CCc1nc(-c2c3n(c(=O)n(CC(=O)NCc4ccc(F)cc4)c2=O)CCCC3)no1,-15%
COc1cc(F)ccc1-c1cc2c(ccn2C)c(C(=O)NCCc2cnc[nH]2)n1,-15%[44.1 µM]
CCc1ccc(CNC(=O)[C@@]23CCCC[C@H]2N(C)C(=O)CC3)cc1,-23%
O=C(Nc1ccc(F)cc1)c1cccn2cncc12,16µM*
CCn1ccnc1CN1CCCC(C(=O)Nc2ccccc2-c2ccc(OC)cc2)C1 (configuration not stated),i
NCc1cccc(-c2ccccn2)c1,-28%[44.1 µM]
O=C1C[C@@H]2CCN(C(=O)NC3CCCCC3)C[C@@H]2CCN1Cc1ccc2c(c1)OCO2,i
Cc1nc(-c2ccccc2)n(Cc2cc(=O)n3ccccc3n2)c(=O)c1CCO,-15%
COc1ccc(N2CCN(C(=O)c3cn(C)c4ccc(S(=O)(=O)N(C)C5CCCCC5)cc4c3=O)CC2)cc1,11µM*
C#CCN[C@H]1C[C@@H]2c3[nH]c4ccccc4c3C[C@@H](C(=O)OC)N2[C@H](c2ccc(F)cc2)C1,13µM*
SMILES,Pf Dd2 inh
COCCC(=O)N1CCC(C2CCN(C(C)=O)CC2)C1 (configuration not stated),12%
C=CCNC(=O)C[C@@H]1CCN(C(=O)Nc2cccc(C(=O)OCC)c2)C[C@@H]1CC,-1%[44.1 µM]
COc1ccc(OC)c(NC(=O)CN2C(=O)c3ccccc3Sc3ccc(C(=O)N4CCCC4)cc32)c1,10µM*
COc1cccc(CN2C(=O)CCCCC2C(=O)NC2CCCCCC2)c1 (configuration not stated),8.9µM*
CS(=O)(=O)N1CCc2ccc(C(=O)Nc3ccc(Oc4ccccc4)cc3)cc21,-16%
Cc1ccc(CN2CCOc3ccc(C(=O)NCc4ccccc4F)cc3C2)o1,i
O=C(c1cn(Cc2ccc(Cl)cc2)nn1)N1CCCC(OCc2cccnc2)C1 (configuration not stated),-6%
Cc1ncccc1C(=O)N1CCC(C(=O)N2CCCCCCNC(=O)CC2)CC1,10%
CC(C)CC(=O)Nc1ccc2nc(SCC(=O)N3CCCC3)sc2c1,-3%
Cc1ccc(NC(=O)N(Cc2cn(C)c3ccccc23)C2CCCCC2)cc1C,3.5µM*
O=C(NC1CCCC1)c1ccc2c(=O)n(Cc3ccccc3)c(SCc3ccccc3)nc2c1,21%
COC(=O)[C@H](NC(=O)[C@@H]1C[C@H](NC(=O)NC(C)C)CN1C(=O)CSC)C(C)C,6%[44.1 µM]
CCOC(=O)c1c(C)oc2nc(C)nc(NCC3CCN(Cc4cccc(C)c4)CC3)c12,i[5.79 µM]

# Assay outcomes deposited in PubChem by National Center for Advancing Translational Sciences (NCATS).
